# From paper PMC7862700, “An all-to-all approach to the identification of sequence-specific readers for epigenetic DNA modifications on cytosine”
# Experiments:
# Test in all cases: DAPPL (digital affinity profiling via proximity ligation, sequencing); 10 mM Tris-HCl pH 7.5, 50 mM NaCl, 1 mM DTT, 4% glycerol, room temperature, 30 min; GST-TFs on glutathione beads, 16-mer random dsDNA library, 0.1% formaldehyde crosslink after washing; high values mean tight binding
# FLI1 = target: T1, FLI1 (Homo sapiens, UniProt Q01543 1-452); conditions: protein: recombinant; tags: N-terminal GST; dsDNA, one strand shown
# T1 sequence: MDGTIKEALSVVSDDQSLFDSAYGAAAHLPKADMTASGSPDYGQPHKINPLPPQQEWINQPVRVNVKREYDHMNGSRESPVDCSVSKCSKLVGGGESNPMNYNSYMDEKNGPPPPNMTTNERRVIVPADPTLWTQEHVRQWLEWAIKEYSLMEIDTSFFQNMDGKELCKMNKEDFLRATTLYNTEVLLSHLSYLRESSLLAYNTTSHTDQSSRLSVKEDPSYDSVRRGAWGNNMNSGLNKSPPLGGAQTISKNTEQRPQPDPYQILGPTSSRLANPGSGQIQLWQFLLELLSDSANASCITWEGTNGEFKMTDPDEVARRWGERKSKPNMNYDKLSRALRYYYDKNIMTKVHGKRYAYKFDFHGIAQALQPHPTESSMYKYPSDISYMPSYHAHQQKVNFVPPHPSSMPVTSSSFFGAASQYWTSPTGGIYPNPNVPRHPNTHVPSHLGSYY
# Outline: (§1)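 Binding signal is defined as a hexamer's read frequency for one factor over its frequency for the tag-only sample. To obtain reads, GST-fused human transcription factors were expressed in yeast, captured on glutathione beads, barcoded with DNA and pooled with that sample. Pools met 200 nmole of a 16-mer random double-stranded DNA library in Tris/NaCl/DTT/glycerol buffer for 30 min at room temperature before washing, 0.1% formaldehyde crosslinking, proximity ligation (BsaI/T4 ligase, 1 h, 37 °C), PCR and Illumina NextSeq500 sequencing.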
# ELK1 = target: T2, ELK1 (Homo sapiens, UniProt P19419 1-428); conditions: protein: recombinant; tags: N-terminal GST; dsDNA, one strand shown
# T2 sequence: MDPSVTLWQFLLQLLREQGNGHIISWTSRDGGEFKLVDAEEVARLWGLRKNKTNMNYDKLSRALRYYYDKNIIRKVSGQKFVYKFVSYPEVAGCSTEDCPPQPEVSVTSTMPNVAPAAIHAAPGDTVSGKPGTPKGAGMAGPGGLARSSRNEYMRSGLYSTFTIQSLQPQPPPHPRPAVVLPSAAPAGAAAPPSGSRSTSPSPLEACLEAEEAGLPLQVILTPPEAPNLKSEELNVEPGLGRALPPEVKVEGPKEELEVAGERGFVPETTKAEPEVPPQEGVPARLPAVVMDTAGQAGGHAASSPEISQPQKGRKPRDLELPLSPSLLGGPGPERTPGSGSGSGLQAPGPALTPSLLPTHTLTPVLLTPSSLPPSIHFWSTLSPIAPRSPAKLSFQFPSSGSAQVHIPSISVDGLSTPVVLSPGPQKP
# Outline: as §1
# GABPA = target: T3, GABPA (Homo sapiens, UniProt Q06546 1-454); conditions: protein: recombinant; tags: N-terminal GST; dsDNA, one strand shown
# T3 sequence: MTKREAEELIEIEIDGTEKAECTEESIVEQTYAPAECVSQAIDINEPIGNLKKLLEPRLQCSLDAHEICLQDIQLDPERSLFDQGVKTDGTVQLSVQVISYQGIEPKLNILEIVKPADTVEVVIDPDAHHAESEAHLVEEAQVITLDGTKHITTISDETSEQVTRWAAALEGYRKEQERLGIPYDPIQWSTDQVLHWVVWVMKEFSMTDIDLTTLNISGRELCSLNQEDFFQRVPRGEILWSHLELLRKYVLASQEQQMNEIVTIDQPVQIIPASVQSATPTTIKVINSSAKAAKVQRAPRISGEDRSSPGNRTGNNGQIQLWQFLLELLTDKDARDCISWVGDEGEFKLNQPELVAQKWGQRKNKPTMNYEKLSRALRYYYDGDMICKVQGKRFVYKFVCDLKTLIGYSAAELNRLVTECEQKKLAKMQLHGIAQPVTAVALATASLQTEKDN
# Outline: as §1
# ERG = target: T4, ERG (Homo sapiens, UniProt P11308 1-479); conditions: protein: recombinant; tags: N-terminal GST; dsDNA, one strand shown
# T4 sequence: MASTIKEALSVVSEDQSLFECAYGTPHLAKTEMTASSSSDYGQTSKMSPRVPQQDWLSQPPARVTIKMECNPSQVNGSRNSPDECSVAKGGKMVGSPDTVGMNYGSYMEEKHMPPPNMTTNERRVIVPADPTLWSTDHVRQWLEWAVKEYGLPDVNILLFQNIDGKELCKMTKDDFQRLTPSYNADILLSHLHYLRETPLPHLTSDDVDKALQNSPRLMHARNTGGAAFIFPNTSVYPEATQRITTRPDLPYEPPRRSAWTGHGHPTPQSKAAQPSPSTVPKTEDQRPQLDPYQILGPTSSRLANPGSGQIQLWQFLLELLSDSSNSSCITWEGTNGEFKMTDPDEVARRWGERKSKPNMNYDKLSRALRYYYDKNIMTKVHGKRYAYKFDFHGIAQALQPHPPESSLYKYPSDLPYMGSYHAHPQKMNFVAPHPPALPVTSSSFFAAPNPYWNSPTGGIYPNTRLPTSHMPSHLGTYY
# Outline: as §1
# ELF1 = ELF1 (Homo sapiens, UniProt P32519 1-619); conditions: protein: recombinant; tags: N-terminal GST; dsDNA, one strand shown
# Outline: as §1
# EHF = target: T5, EHF (Homo sapiens, UniProt Q9NZC4 1-300); conditions: protein: recombinant; tags: N-terminal GST; dsDNA, one strand shown
# T5 sequence: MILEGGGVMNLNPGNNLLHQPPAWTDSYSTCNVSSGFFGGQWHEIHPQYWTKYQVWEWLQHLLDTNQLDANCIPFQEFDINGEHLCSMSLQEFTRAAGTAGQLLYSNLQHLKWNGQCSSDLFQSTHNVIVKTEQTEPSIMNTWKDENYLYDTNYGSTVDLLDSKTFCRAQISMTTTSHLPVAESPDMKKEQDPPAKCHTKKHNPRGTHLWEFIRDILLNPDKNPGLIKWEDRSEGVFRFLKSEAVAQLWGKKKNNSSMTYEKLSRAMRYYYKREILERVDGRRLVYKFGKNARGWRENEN
# Outline: as §1
# SPI1 = SPI1 (Homo sapiens, UniProt P17947 1-270); conditions: protein: recombinant; tags: N-terminal GST; dsDNA, one strand shown
# Outline: as §1
# SPIB = SPIB (Homo sapiens, UniProt Q01892 1-262); conditions: protein: recombinant; tags: N-terminal GST; dsDNA, one strand shown
# Outline: as §1
# ELK3 = target: T6, ELK3 (Homo sapiens, UniProt P41970 1-407); conditions: protein: recombinant; tags: N-terminal GST; dsDNA, one strand shown
# T6 sequence: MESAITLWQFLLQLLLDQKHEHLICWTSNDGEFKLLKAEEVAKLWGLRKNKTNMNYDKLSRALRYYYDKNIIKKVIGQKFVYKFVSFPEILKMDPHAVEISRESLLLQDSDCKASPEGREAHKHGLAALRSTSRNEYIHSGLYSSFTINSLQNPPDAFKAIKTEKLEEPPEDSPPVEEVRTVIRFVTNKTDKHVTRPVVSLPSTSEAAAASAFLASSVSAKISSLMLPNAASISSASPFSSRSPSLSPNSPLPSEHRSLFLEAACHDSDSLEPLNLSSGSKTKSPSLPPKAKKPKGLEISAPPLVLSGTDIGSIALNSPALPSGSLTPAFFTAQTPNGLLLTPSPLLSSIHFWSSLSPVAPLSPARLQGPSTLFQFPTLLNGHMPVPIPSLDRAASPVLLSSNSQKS
# Outline: as §1
# FEV = target: T7, FEV (Homo sapiens, UniProt Q99581 1-238); conditions: protein: recombinant; tags: N-terminal GST; dsDNA, one strand shown
# T7 sequence: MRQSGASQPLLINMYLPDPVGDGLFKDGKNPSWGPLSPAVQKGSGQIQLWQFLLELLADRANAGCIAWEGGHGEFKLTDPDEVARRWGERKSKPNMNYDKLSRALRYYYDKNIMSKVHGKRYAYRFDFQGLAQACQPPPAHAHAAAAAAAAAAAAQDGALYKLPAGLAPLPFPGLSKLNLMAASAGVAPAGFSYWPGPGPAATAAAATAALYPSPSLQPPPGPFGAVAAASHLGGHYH
# Outline: as §1
# ETV5 = ETV5 (Homo sapiens, UniProt P41161 1-510); conditions: protein: recombinant; tags: N-terminal GST; dsDNA, one strand shown
# Outline: as §1
# HSF1 = HSF1 (Homo sapiens, UniProt Q00613 1-529); conditions: protein: recombinant; tags: N-terminal GST; chain copies: 3; dsDNA, one strand shown
# Outline: as §1
# SPIC = target: T8, SPIC (Homo sapiens, UniProt Q8N5J4 1-248); conditions: protein: recombinant; tags: N-terminal GST; dsDNA, one strand shown
# T8 sequence: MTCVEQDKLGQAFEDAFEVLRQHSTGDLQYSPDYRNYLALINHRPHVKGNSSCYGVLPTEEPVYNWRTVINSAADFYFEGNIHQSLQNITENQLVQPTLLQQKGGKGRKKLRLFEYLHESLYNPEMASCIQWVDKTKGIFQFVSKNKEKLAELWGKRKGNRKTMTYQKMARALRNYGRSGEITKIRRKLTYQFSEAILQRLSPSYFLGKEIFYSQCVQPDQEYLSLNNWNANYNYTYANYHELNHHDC
# Outline: as §1
# ELF4 = ELF4 (Homo sapiens, UniProt Q99607 1-663); conditions: protein: recombinant; tags: N-terminal GST; dsDNA, one strand shown
# Outline: as §1
# ELK4 = target: T9, ELK4 (Homo sapiens, UniProt P28324-2 1-405); conditions: protein: recombinant; tags: N-terminal GST; dsDNA, one strand shown
# T9 sequence: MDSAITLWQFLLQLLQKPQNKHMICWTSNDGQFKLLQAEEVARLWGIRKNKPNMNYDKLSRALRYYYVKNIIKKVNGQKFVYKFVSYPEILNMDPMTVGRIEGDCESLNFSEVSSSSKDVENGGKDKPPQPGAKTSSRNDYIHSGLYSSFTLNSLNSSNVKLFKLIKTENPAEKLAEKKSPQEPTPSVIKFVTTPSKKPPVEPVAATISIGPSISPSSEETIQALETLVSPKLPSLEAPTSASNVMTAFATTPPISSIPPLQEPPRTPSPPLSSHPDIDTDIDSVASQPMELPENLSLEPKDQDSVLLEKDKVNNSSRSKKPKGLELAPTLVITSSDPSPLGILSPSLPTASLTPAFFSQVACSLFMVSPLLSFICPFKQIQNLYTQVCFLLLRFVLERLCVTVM
# Outline: as §1
# ETV2 = target: T10, ETV2 (Homo sapiens, UniProt O00321 1-342); conditions: protein: recombinant; tags: N-terminal GST; dsDNA, one strand shown
# T10 sequence: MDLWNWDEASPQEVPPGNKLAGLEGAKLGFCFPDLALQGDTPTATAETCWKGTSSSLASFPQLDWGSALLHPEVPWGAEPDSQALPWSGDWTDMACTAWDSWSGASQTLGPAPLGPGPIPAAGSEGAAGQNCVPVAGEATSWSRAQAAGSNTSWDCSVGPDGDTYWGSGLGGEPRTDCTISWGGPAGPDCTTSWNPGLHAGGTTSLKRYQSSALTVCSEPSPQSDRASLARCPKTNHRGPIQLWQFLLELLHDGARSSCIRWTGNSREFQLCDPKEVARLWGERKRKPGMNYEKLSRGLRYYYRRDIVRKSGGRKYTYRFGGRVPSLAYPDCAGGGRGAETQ
# Outline: as §1
# ELF3 = target: T11, ELF3 (Homo sapiens, UniProt P78545 1-371); conditions: protein: recombinant; tags: N-terminal GST; dsDNA, one strand shown
# T11 sequence: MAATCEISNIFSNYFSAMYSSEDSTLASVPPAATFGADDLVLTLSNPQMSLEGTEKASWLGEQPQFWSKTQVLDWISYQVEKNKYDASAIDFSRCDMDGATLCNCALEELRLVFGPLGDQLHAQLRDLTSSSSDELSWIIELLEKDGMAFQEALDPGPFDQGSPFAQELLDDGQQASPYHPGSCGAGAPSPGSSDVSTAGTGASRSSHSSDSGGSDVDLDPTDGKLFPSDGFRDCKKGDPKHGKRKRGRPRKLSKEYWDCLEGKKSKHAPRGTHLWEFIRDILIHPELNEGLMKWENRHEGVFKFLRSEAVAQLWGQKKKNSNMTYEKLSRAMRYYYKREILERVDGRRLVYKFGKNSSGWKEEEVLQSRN
# Outline: as §1
# CRX = CRX (Homo sapiens, UniProt O43186 1-299); conditions: protein: recombinant; tags: N-terminal GST; dsDNA, one strand shown
# Outline: as §1
# ETV1 = ETV1 (Homo sapiens, UniProt P50549 1-477); conditions: protein: recombinant; tags: N-terminal GST; dsDNA, one strand shown
# Outline: as §1
# ETV1, sequence (P50549 whole entry): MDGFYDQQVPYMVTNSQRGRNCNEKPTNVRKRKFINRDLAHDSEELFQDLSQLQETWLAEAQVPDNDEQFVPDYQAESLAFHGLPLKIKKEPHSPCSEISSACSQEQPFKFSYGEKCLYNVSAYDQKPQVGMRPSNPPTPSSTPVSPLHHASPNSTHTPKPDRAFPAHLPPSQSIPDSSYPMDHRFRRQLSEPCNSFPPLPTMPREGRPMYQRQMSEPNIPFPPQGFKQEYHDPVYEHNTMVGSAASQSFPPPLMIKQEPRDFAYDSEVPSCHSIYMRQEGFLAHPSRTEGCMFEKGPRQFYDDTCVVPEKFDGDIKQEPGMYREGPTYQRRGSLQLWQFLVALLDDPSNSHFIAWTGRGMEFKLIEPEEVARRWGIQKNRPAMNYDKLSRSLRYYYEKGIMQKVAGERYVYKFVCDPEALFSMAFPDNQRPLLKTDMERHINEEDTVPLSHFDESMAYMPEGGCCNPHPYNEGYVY
# HSF1, sequence (Q00613 whole entry): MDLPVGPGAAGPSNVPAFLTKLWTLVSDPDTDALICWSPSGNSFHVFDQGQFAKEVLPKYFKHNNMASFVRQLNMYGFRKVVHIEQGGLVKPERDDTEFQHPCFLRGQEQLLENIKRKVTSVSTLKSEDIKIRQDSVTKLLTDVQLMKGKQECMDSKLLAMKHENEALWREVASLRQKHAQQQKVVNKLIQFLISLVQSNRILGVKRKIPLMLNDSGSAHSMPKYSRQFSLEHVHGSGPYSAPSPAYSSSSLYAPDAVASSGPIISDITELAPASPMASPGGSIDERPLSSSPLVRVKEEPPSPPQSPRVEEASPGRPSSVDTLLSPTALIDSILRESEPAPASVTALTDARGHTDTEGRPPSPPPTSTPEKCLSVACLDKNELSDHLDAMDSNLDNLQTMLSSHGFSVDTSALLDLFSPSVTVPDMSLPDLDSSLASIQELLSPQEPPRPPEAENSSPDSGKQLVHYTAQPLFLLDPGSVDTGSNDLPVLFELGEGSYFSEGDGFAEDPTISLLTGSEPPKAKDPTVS
# ELF1, sequence (P32519 whole entry): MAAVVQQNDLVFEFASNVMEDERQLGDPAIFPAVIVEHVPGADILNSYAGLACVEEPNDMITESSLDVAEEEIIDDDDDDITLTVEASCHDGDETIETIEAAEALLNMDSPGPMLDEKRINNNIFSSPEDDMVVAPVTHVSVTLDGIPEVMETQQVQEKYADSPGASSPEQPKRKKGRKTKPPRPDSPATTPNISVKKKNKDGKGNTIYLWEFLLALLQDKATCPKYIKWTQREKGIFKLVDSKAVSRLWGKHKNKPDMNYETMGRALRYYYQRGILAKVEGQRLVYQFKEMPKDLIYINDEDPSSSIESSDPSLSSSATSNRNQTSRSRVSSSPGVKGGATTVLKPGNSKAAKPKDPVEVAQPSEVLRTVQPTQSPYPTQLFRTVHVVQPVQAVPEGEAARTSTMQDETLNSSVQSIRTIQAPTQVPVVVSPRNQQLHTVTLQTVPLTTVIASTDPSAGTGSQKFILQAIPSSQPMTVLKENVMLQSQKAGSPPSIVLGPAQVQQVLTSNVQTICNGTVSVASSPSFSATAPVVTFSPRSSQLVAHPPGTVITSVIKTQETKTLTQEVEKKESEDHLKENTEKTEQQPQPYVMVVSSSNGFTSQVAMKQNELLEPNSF
# SPIB, sequence (Q01892 whole entry): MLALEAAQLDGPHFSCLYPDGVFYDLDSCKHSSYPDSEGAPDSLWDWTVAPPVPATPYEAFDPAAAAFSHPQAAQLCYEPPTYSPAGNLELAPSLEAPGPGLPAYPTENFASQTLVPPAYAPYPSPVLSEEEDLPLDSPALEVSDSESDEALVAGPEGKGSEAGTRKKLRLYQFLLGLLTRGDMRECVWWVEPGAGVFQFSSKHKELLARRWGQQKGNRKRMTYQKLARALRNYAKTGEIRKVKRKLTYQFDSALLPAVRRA
# CRX, sequence (O43186 whole entry): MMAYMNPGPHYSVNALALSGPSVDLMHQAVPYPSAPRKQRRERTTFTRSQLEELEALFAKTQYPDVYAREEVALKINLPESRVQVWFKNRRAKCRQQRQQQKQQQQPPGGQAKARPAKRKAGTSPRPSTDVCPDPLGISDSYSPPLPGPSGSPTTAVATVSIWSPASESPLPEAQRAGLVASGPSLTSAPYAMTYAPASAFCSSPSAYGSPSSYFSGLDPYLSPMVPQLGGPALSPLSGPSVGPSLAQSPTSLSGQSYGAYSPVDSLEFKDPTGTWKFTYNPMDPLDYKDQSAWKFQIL
# ETV5, sequence (P41161 whole entry): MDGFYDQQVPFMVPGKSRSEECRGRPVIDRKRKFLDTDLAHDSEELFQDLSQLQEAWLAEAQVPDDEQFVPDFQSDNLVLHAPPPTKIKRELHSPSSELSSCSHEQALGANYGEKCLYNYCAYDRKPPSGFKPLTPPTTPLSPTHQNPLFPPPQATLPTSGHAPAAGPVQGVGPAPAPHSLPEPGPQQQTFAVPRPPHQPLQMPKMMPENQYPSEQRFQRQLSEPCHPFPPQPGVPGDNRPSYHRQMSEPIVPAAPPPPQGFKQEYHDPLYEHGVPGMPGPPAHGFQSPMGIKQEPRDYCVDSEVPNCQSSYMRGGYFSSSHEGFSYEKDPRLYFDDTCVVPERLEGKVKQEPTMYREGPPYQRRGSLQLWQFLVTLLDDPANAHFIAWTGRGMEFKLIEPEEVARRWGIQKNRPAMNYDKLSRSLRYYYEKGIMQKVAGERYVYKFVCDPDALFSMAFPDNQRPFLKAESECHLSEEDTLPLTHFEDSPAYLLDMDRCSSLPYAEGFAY
# ELF4, sequence (Q99607 whole entry): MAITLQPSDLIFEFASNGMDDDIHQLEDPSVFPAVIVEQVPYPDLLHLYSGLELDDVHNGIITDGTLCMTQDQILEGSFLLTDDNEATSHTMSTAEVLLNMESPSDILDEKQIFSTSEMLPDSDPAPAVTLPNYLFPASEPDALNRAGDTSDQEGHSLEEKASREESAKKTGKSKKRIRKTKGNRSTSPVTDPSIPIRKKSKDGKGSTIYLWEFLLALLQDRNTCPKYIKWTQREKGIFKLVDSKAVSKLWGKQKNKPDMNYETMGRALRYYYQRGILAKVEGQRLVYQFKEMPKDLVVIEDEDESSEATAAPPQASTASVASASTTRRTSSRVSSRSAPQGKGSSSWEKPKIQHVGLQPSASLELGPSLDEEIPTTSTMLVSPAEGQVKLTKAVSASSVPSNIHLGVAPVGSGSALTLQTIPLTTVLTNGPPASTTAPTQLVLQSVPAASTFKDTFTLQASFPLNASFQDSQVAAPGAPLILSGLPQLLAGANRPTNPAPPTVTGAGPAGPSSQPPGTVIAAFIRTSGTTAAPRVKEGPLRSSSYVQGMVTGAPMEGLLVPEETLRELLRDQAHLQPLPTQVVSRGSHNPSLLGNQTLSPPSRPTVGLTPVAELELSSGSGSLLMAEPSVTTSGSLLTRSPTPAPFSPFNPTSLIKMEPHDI
sequence,measurement,setting,value
GCTTTA,binding signal,FLI1,"1.19 fold enrichment (6-mer frequency, TF over GST control)"
same,binding signal,ELK1,"1.13 fold enrichment (6-mer frequency, TF over GST control)"
same,binding signal,GABPA,"1.08 fold enrichment (6-mer frequency, TF over GST control)"
same,binding signal,ERG,"1.05 fold enrichment (6-mer frequency, TF over GST control)"
same,binding signal,ELF1,"1.09 fold enrichment (6-mer frequency, TF over GST control)"
same,binding signal,EHF,"1.09 fold enrichment (6-mer frequency, TF over GST control)"
same,binding signal,SPI1,"1.16 fold enrichment (6-mer frequency, TF over GST control)"
same,binding signal,SPIB,"1.09 fold enrichment (6-mer frequency, TF over GST control)"
same,binding signal,ELK3,"1.24 fold enrichment (6-mer frequency, TF over GST control)"
same,binding signal,FEV,"1.04 fold enrichment (6-mer frequency, TF over GST control)"
same,binding signal,ETV5,"1.06 fold enrichment (6-mer frequency, TF over GST control)"
same,binding signal,HSF1,"1.25 fold enrichment (6-mer frequency, TF over GST control)"
same,binding signal,SPIC,"1.13 fold enrichment (6-mer frequency, TF over GST control)"
same,binding signal,ELF4,"1.14 fold enrichment (6-mer frequency, TF over GST control)"
same,binding signal,ELK4,"1.2 fold enrichment (6-mer frequency, TF over GST control)"
same,binding signal,ETV2,"1.16 fold enrichment (6-mer frequency, TF over GST control)"
same,binding signal,ELF3,"1.13 fold enrichment (6-mer frequency, TF over GST control)"
same,binding signal,CRX,"1.81 fold enrichment (6-mer frequency, TF over GST control)"
same,binding signal,ETV1,"1.06 fold enrichment (6-mer frequency, TF over GST control)"
